Screening results (PubChem)
Hits are enriched below; roughly 19% of the tested compounds scored in any of these assays.
IL1B secr inh: inhibitors of inflammasome signaling (IL-1 beta secretion); THP-1 LPS/ATP IL-1B secretion, AlphaLISA, 16 h; hits give low values; 360,000 compounds, 4.7% hits; activity change, % at 57.5 µM; in the data active = activity change below about -50%; inconclusive = mostly about -30% to -49%
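Secreted IL-1B measured by AlphaLISA bead assay after 16 h compound exposure of THP-1 cells; compounds (final up to 57.5 uM) added 1 h before LPS (250 ng/mL) and ATP (1.25 mM) stimulation; lower signal means less secretion.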
DT40 TDP1 CPT: DT40-hTDP1 cell growth loss with CPT | chicken DT40 Tdp1-/-;hTDP1 cells + 20 nM CPT, ATP luminescence, 48 h | Potency, µM (series often up to 46.2 µM), for the others: at the highest dose activity change, negative = growth inhibition, hits mostly inhibitors | 420,000 compounds, 12% hits | AID 686979; also: potency is read from the fitted curve at half-maximal effect; nearly all actives have a fitted effect of over 55% in size
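Chicken DT40 Tdp1-/- cells stably complemented with human TDP1 were seeded at 400 cells/well in medium containing 20 nM camptothecin, exposed to pin-transferred compounds, and grown at 37 °C for at least 48 hr. Viability was read as ATP luminescence.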
HT1080NT lethal: kills 2HG-producing HT-1080-NT fibrosarcoma cells; Potency, µM (highest dose often 46.1 µM), inactives show at the top dose activity, negative = less viability, most hits filed as cytotoxic; 360,000 compounds, 1.6% hits; HT-1080-NT fibrosarcoma viability, CellTiter-Glo ATP luminescence, 48 h;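 also: NT is the 2HG producing partner of a matched IDH1 knockdown line; potency is read from the fitted curve at half-maximal effect; 0% = DMSO-treated cells and -100% = media-only wells without cells; nearly all actives have a fitted effect of over 55% in size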
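Compounds were tested in concentration-response format on HT-1080-NT cells for 48 hours at 37 degrees C. Cell viability came from CellTiter-Glo luminescence; curves were classified by r2, response magnitude and activity.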
ELG1 repair inh: blocks ELG1-dependent DNA repair in HEK293T cells. HEK293T ELG1-luciferase reporter, luminescence, 16 h; DNA damage induced by 5-fluorouridine. Potency, µM (doses to about 46.1 µM), for the others: top-dose activity change, negative = inhibition, most hits filed as inhibitors. 330,000 compounds, 2.3% hits. AID 504467; also: potency is read from the fitted curve at half-maximal effect; nearly all actives have a fitted effect of over 55% in size
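Step one: seed 2,000 cells per well. Step two: pin-transfer compound or DMSO alongside 5-fluorouridine. Step three: incubate 16 hr, 37 °C, 5% CO2. Step four: add ONE-Glo, wait 30 min, read luminescence.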
TDP1 cell noCPT: qHTS for Inhibitors of human tyrosyl-DNA phosphodiesterase 1 (TDP1): qHTS in cells in absence of CPT. 420,000 compounds, 15% hits. DT40 Tdp1-/- hTDP1 cells, no CPT, ATP luminescence, 48 h. Potency, µM (top dose mostly 46.2 µM), for inactives: at the top dose activity change, negative = growth inhibition, usual class: inhibitors; also: potency is read from the fitted curve at half-maximal effect; nearly all actives have a fitted effect of over 55% in size
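Luminescent ATP content (CellTiter-Glo) served as the growth readout. Knockout chicken DT40 cells expressing human TDP1 were exposed to compounds without camptothecin for a minimum 48 hr at 37 °C.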
HT1080 IDH1KD tx: HT-1080 IDH1 knockdown cell toxicity (counter line); HT-1080 IDH1 knockdown viability, ATP luminescence, 48 h; Potency, µM (top dose mostly 46.1 µM), without a hit: at the highest dose activity, negative = toxicity, actives largely listed as cytotoxic; 360,000 compounds, 2% hits; AID 686971;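 also: potency is read from the fitted curve at half-maximal effect; 0% = DMSO wells and -100% = cell-free medium wells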
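Knockdown cells (IDH1KD HT-1080) received compounds 2 h after plating at 750 cells/well and were kept 48 h at 37 °C in 5% FBS RPMI. A CellTiter-Glo luminescence read gave % activity for curve fitting.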
* marks the source's active call; other numbers are inactive results; ? = inconclusive; nt = not tested or not shown; [ ] = dose if it differs, or a comment. Unless noted, calls follow the shape of the dose curve; as a rule, active = well fitted curve in the direction sought with a large enough effect; inconclusive = small, poorly fitted or top-dose-only effect, or another doubt; inactive = no such curve, though single readings can be large; an effect the other way counts as inactive or inconclusive. Unless noted, % is scaled to controls: 0 for no effect and ±100 for the full control effect.

SMILES | IL1B secr inh | DT40 TDP1 CPT | HT1080NT lethal | ELG1 repair inh | TDP1 cell noCPT | HT1080 IDH1KD tx
COc1ccc(Cl)cc1NC(=O)CSc1c2c(nc3ccccc13)CCC2 | nt | 21µM* | nt | nt | 16µM* | nt
Cc1ccc(NC(=S)NC2CCN(Cc3ccccc3)CC2)cc1 | -20 | ? | 8% | -11% | ? | 9%
Cc1ccc(C2=CC(=O)CC(C)(C)C2)cc1 | 12 | -12% | -6% | ? | 0% | 2%
CC1(c2ccc3noc(-c4ccccc4)c3c2)OCCO1 | ? | -1% | 6% | ? | ? | 3%
CCc1ccc(NC(=O)CCn2c(=O)c3cccn3c3ccccc32)cc1 | 50 | 23µM* | ? | -20% | 18µM* | ?
O=c1cc(CO)oc(C(Nc2ccccn2)c2ccccc2Cl)c1O (centres undefined) | -11 | -2% | 0% | 24% | -17% | 13%
Cc1ccc(S(=O)(=O)c2cn(Cc3cccc(F)c3)c3cc(N4CCCC4)c(F)cc3c2=O)cc1 | nt | 4.6µM* | nt | nt | 5.2µM* | nt
Cc1ccc(CNC(=S)Nc2ccc(NS(=O)(=O)c3ccc(C)cc3)cc2)cc1 | 0 | ? | -29% | ? | 23µM* | ?
Cc1ccc(NS(=O)(=O)c2cccc(C(=O)NCC(c3ccco3)N3CCCCC3)c2)cc1 (centres undefined) | 7 | 26µM* | -6% | -23% | ? | 2%
CC(=O)c1ccc(S(=O)(=O)NC2CC(=O)N(c3ccc(Cl)cc3)C2)cc1 (centres undefined) | 7 | ? | -7% | ? | 13µM* | 0%
CNC(=O)C1(C(F)(F)F)C/C(=C\CCO)CCCO1 (centres undefined) | 16 | 2% | 2% | 0% | -9% | 11%
Cn1c(NC(=O)C(C)(C)Oc2ccc(Cl)cc2)cc(=O)n(C)c1=O | 26 | 16µM* | -3% | -3% | ? | 1%
CCOc1ccc(-c2cc(NC(=O)Cn3ncc4c3-c3ccccc3OC4)on2)cc1OCC | 10 | -3% | -21% | 15% | -4% | -20%
CC(C)CCNC(=O)CN1C(=O)c2cccnc2Sc2ccccc21 | nt | -16% | nt | nt | -16% | nt
COc1cccc(C2CC(c3cccc(NS(C)(=O)=O)c3)=NN2C(=O)c2ccccc2)c1OC (centres undefined) | -2 | 23µM* | 1% | -30% | 21µM* | -4%
COc1cc(/C=C/c2ccc3cccc([N+](=O)[O-])c3n2)ccc1OCC#N | -13 | 5.8µM* | -20% | 23µM* | 3.7µM* | -28%
O=C(NCc1cccs1)C1CCCN(S(=O)(=O)c2ccc3c(c2)OCO3)C1 (centres undefined) | 4 | -24% | 0% | -12% | ? | 2%
COC(=O)CC1Oc2ccc(Cl)cc2-n2cc(-c3ccc(F)cc3)nc21 (centres undefined) | nt | -14% | nt | nt | -18% | nt
Cc1cc(C)n(-c2nnc(NC(C)(C)C)nn2)n1 | 17 | 5% | 2% | ? | -13% | 5%
CCCCn1nnnc1SCC(=O)c1ccccc1F | -16 | -10% | 12% | -20% | 9% | 17%
COC1(OC)N=C(N)C2(C#N)C(c3ccc(C)cc3)C12C#N (centres undefined) | 5 | -18% | 0% | -3% | -22% | 1%
CCOC(=O)C1(Cc2ccc(OC)cc2)CCN(C(=O)c2cc(C)nn2C)CC1 | 22 | 23µM* | ? | ? | 18µM* | 15µM*
COc1ccc2[nH]c3c(C)c4ccncc4c(C)c3c2c1 | -100* | 0.26µM* | 23µM* | ? | 0.92µM* | 18µM*
Cn1c(=O)n(C)c2cc(NC(=O)CSc3nnc(-c4ccccc4O)n3-c3ccccc3)ccc21 | -9 | 18µM* | -19% | -10% | ? | -13%
CNc1ccc(N=Nc2cccc3ncccc23)cc1 | -54* | ? | -8% | nt | ? | -6%
SMILES | IL1B secr inh | DT40 TDP1 CPT | HT1080NT lethal | ELG1 repair inh | TDP1 cell noCPT | HT1080 IDH1KD tx
COc1ccc(OC)c(NC(=O)CC2SC(=Nc3ccc(F)cc3)N(CCC3=CCCCC3)C2=O)c1 (centres undefined) | 25 | ? | -6% | ? | ? | -6%
CN(C)c1ccc(C(=O)N2CCCC(CCC(=O)N3CCN(c4ccccn4)CC3)C2)cc1 (centres undefined) | -10 | ? | 0% | ? | ? | 2%
CCc1ccc(C2=C(C)C(N3CCC(C(=O)NCc4ccccc4)CC3)=NS2(=O)=O)cc1 | nt | 4% | nt | nt | -23% | nt
CCOc1ccccc1C(=O)N1CCC(n2nnc3cc(C(F)(F)F)ccc32)CC1 | 0 | ? | 0% | 21µM* | ? | -7%
Cc1ccc(C2C(C#N)=C(N)Oc3n[nH]c(-c4cccs4)c32)cc1 (centres undefined) | -13 | -15% | 8% | 5% | -10% | 10%
Cc1ccc(Cn2ncc3c(N4CCN(C)CC4)ncnc32)cc1 | 2 | ? | -8% | ? | 10µM* | -4%
C[C@H](O)CN(C)C | nt | 3% | nt | nt | -19% | nt
O=C(NC1CCCCC1)c1cnn2c(C(F)(F)F)cc(-c3ccco3)nc12 | -9 | 23µM* | ? | ? | ? | ?
CCN(CC)S(=O)(=O)c1cc(NC(=O)C(C)N(C)CC(=O)Nc2c(C)cccc2C)ccc1C (centres undefined) | -3 | 26µM* | -2% | 21µM* | 18µM* | -4%
Cc1cc(N2CCCCC2)nc2ccc(NC(=O)/C=C/c3ccc(OCCC(C)C)cc3)cc12 | nt | -110% | nt | nt | 18µM* | nt
COc1ccc(-c2noc(N3CCC(C(=O)Nc4ccc(OC)c(OC)c4)CC3)n2)cc1 | 7 | -2% | 0% | 11% | -13% | -6%
CCN[C@H]1CN(CCCOC)S(=O)(=O)c2sc(S(N)(=O)=O)cc21 | 10 | 5% | 17% | 12% | 10% | 13%
N#CC1=C(N)NC(=S)C(C(N)=O)C1c1ccc([N+](=O)[O-])cc1 (centres undefined) | 18 | 5% | -1% | 9% | -6% | -11%
CC(Oc1ccccc1)C(=O)OCC(=O)N1CC(=O)Nc2ccccc21 (centres undefined) | 17 | 17% | 19% | -6% | -1% | 29%
COC(=O)c1cn[nH]c1NC(=S)Nc1ccc(Cl)c(Cl)c1 | 19 | ? | ? | ? | 25µM* | ?
O=C(Nc1ccc(N2CCOCC2)cc1)c1ccc([N+](=O)[O-])o1 | -96* | 5.2µM* | 7.3µM* | ? | 12µM* | 5.2µM*
